Experimental findings from the antibiotic and cytotoxicity screens of Wong et al. (2023) are described below.

Among all 39,000 compounds or so, about 3,300 (8.5%) were called active. The list comes from a sample in which actives are over-represented; it also holds similar structures and randomly drawn compounds.

In this assay the test system is HepG2. As to the kind of experiment: cytotoxicity call (relative viability < 0.9). The conditions noted are these: 10 µM.
Turning to `Cc1cc(-c2ccccc2)nc(SCc2ccccc2)c1C#N`, the cytotoxicity call was “active”.

Regarding `COc1cc2c(cc1OC)CN(C(=O)[C@H]1[C@@H]3C(=O)O[C@@H](c4ccccc4)[C@@H](c4ccccc4)N3[C@@H](c3ccc(OCCO)cc3)[C@]13C(=O)Nc1ccc(C#CC4(O)CCCCCC4)cc13)CC2`, the cytotoxicity call is “inactive”.

For the molecule `C[C@@H]1CN([C@@H](C)CO)C(=O)c2c(c3ccccc3n2C)-c2ccccc2CO[C@H]1CN(C)C(=O)Nc1ccc(-c2ccccc2)cc1`, the cytotoxicity call was “inactive”.

Consider `CN1CCN(CCO)C(=O)C12CCN([C@H]1CCOC1)CC2`, for which the cytotoxicity call was “inactive”.

With `C[C@@H]1CN([C@H](C)CO)C(=O)c2c(c3ccccc3n2C)-c2ccccc2CO[C@@H]1CN(C)Cc1ccc(-c2ccccc2)cc1`, the cytotoxicity call was “inactive”.

Turning to `CCOC(=O)/C=C(C)/C=C/C=C(C)/C=C/c1c(C)cc(OC)c(C)c1C`, the cytotoxicity call was “inactive”. As for `NC(=O)N1Cc2nccn2C[C@H](Cn2cncn2)C1`, the cytotoxicity call was “inactive”. Under `C[C@@H]1CN([C@H](C)CO)C(=O)c2cccc(NC(=O)c3ccno3)c2O[C@H]1CN(C)S(=O)(=O)c1cccs1` stands “inactive”; under `C=CCNC(=O)C(=O)NC[C@H]1OCCCN1S(=O)(=O)c1ccccc1`, “inactive”; under `Cc1noc(C)c1S(=O)(=O)Nc1ccc2c(c1)C(=O)N([C@H](C)CO)C[C@H](C)[C@@H](CN(C)S(=O)(=O)c1cn(C)cn1)OCCCC[C@H](C)O2`, “inactive”. The entry for `C[C@H]1CN([C@@H](C)CO)C(=O)c2cccc(NC(=O)c3cnccn3)c2O[C@@H]1CN(C)Cc1ccc(C(=O)O)cc1` is “inactive”.

As to `C[C@@H]1CN([C@H](C)CO)C(=O)c2cc(NC(=O)c3ccccc3)ccc2O[C@@H](C)CCCCO[C@H]1CN(C)Cc1ccccc1`, the cytotoxicity call was “active”. Consider `C[C@@H]1CN([C@H](C)CO)C(=O)c2cccc(NC(=O)Nc3ccc4c(c3)OCO4)c2O[C@@H]1CN(C)Cc1ccc(C(=O)Nc2ccccc2N)cc1`, for which the cytotoxicity call was “inactive”. The entry for `COc1ccc2c(=O)ccoc2c1` is “inactive”. The entry for `C[C@@H]1CN([C@H](C)CO)C(=O)c2cc(NC(=O)CCCN(C)C)ccc2O[C@@H]1CN(C)C(=O)Nc1ccc2c(c1)OCO2` is “inactive”.

With `O=C(C[C@H]1CC[C@@H]2[C@H](COC[C@@H](O)CN2S(=O)(=O)c2ccc(Cl)cc2)O1)N[C@H]1CCN(Cc2ccccc2)C1`, the cytotoxicity call was “inactive”.

On to `O=C1O[C@H](c2ccccc2)[C@H](c2ccccc2)N2[C@H]1[C@@H](C(=O)Nc1nc3ccccc3s1)[C@]1(C(=O)Nc3ccc(C#CC4(O)CCCCCC4)cc31)[C@H]2c1ccccc1OCCO`, for which the cytotoxicity call was “inactive”.

For the molecule `COC(=O)C1C(O)CCC2CN3CCc4c([nH]c5ccccc45)C3CC21` (configuration not stated), the cytotoxicity call was “inactive”. As for `c1ccc(CNc2nn[nH]n2)cc1`, the cytotoxicity call was “inactive”.

As to `COc1ccc([C@@H]([C@H](Cc2ccccc2)OC(C)=O)N2C[C@H]3C(=NO[C@@H]3[C@@H](OC(C)=O)c3ccccc3)[C@@H]2Cc2ccccc2)cc1`, the cytotoxicity call is “inactive”. The entry for `CCC(CC)c1nc(Nc2ccccc2)c2ccccc2n1` is “inactive”; for `Cc1cc(C(=O)O)sc1[C@@H](N)C(=O)O` it is “inactive”. `C[C@@H]1CCCCO[C@@H](CN(C)S(=O)(=O)c2cccs2)[C@H](C)CN([C@H](C)CO)C(=O)c2cc(NS(=O)(=O)c3ccc(Cl)cc3)ccc2O1`: the cytotoxicity call was “active”. Consider `C[C@H](CO)N1C[C@H](C)[C@H](CN(C)CC2CC2)OCCCC[C@H](C)Oc2ccc(NC(=O)CCC(F)(F)F)cc2C1=O`, for which the cytotoxicity call is “inactive”. Consider `COc1cccc(-c2ccc3c(c2)O[C@@H](CN(C)C(=O)C2CC2)[C@@H](C)CN([C@H](C)CO)S3(=O)=O)c1`, for which the cytotoxicity call was “inactive”. In the case of `C[C@@H]1CCCCO[C@@H](CN(C)S(C)(=O)=O)[C@@H](C)CN([C@H](C)CO)C(=O)c2cc(NS(C)(=O)=O)ccc2O1`, the cytotoxicity call is “inactive”.

As for `COc1ccc(COC[C@]23N=C4SCCCN4[C@H](c4ccccc4O2)[C@H]3CO[Si](C)(C)C(C)(C)C)cc1`, the cytotoxicity call was “active”. Consider `CC(C)NC(=O)N(C)C[C@@H]1Oc2ccc(NC(=O)NC3CCCCC3)cc2C(=O)N([C@H](C)CO)C[C@H]1C`, for which the cytotoxicity call is “inactive”. The entry for `C=CC(C1=CC(=O)C(OC)=CC1=O)c1ccc(O)cc1` (configuration not stated) is “active”; for `C[C@@H]1CCCCO[C@@H](CN(C)Cc2ccc(Cl)c(Cl)c2)[C@@H](C)CN([C@@H](C)CO)C(=O)c2cc(NC(=O)C3CCCCC3)ccc2O1` it is “inactive”; for `C[C@H](CO)N1C[C@H](C)[C@H](CN(C)S(C)(=O)=O)Oc2ncc(C#Cc3cccnc3)cc2C1=O` it is “inactive”. Under `C[C@@H]1CN([C@H](C)CO)C(=O)c2cc(NC(=O)CCC(F)(F)F)ccc2O[C@@H](C)CCCCO[C@H]1CN(C)C(=O)C1CCCCC1` stands “inactive”; under `COc1ccc(S(=O)(=O)N(C)C[C@H]2Oc3ccc(NC(=O)CCCN(C)C)cc3C(=O)N([C@@H](C)CO)C[C@@H]2C)cc1`, “inactive”. The entry for `O=C(Nc1cccc2ccccc12)c1ccc(C(F)(F)F)cc1` is “inactive”; for `Cc1noc(C)c1NC(=O)Nc1ccc2c(c1)C(=O)N([C@@H](C)CO)C[C@@H](C)[C@@H](CN(C)C(=O)NC1CCCCC1)OCCCC[C@@H](C)O2` it is “inactive”.

In the case of `O=C(O)c1cccnc1Nc1cccc(C(F)(F)F)c1`, the cytotoxicity call was “inactive”. Under `CC(=O)NCCCC[C@@H]1NC(=O)[C@H]2C[C@@H](C(=O)NCCCCCCN(C)C)[C@@H](c3ccc(O)cc3)N2C1=O` stands “inactive”. With `C[C@H](CO)N1C[C@H](C)[C@@H](CN(C)S(=O)(=O)c2cn(C)cn2)Oc2ccc(NC(=O)CCC(F)(F)F)cc2C1=O`, the cytotoxicity call is “inactive”. Under `CCS(=O)(=O)N1C[C@]2(CCN(CC2)C(=O)Nc2c(noc2C)C)c2c(n(c3cc(ccc23)OC)C)[C@@H]1CO` stands “inactive”; under `C[C@@H]1CCCCO[C@H](CN(C)C(=O)NC2CCCCC2)[C@@H](C)CN([C@H](C)CO)C(=O)c2cc(NC(=O)Nc3ccccc3)ccc2O1`, “inactive”. With `C[C@H](CO)N1C[C@H](C)[C@H](CN(C)S(=O)(=O)c2cn(C)cn2)Oc2ncc(-c3cccc(C(F)(F)F)c3)cc2C1=O`, the cytotoxicity call was “active”. Under `C[C@@H]1CCCCO[C@H](CN(C)C(=O)NC2CCCCC2)[C@@H](C)CN([C@@H](C)CO)C(=O)c2cc(NC(=O)NC3CCCCC3)ccc2O1` stands “inactive”.

Turning to `CO[C@H]1CN(C)C(=O)c2cc(NS(=O)(=O)c3cn(C)cn3)ccc2OC[C@@H](C)N(CC2CC2)C[C@@H]1C`, the cytotoxicity call was “inactive”. As to `NNC(=O)[C@H]1CCCNC1=O`, the cytotoxicity call was “active”.

Consider `COc1ccc(NC(=O)Nc2ccc3c(c2)CC(=O)N([C@@H](C)CO)C[C@@H](C)[C@@H](CN(C)Cc2ccc(Cl)c(Cl)c2)O3)cc1`, for which the cytotoxicity call was “active”. On to `C[C@@H]1CN([C@H](C)CO)C(=O)c2cc(NS(C)(=O)=O)ccc2O[C@@H]1CN(C)C(=O)Nc1ccc2c(c1)OCO2`, for which the cytotoxicity call was “inactive”. Regarding `C[C@@H]1CCCCO[C@@H](CN(C)Cc2ccc(C(F)(F)F)cc2)[C@H](C)CN([C@H](C)CO)C(=O)c2cc(NC(=O)Nc3ccc4c(c3)OCO4)ccc2O1`, the cytotoxicity call is “active”. For the molecule `C[C@@H]1CN([C@H](C)CO)S(=O)(=O)c2ccc(C#Cc3ccncc3)cc2O[C@H]1CN(C)C(=O)C1CCCCC1`, the cytotoxicity call is “active”.

`COCc1cn(CC[C@H]2CC[C@@H](NC(=O)CCN3CCCCC3)[C@H](CO)O2)nn1`: the cytotoxicity call is “inactive”. As to `C=CCC[C@@H](Cc1ccc(F)cc1)C(=O)OC[C@@H](NC(=O)[C@@H](CC=C)CC(=O)N(CCO)Cc1ccccc1)c1ccccc1`, the cytotoxicity call was “active”. Under `CC(C)(C)[S@](=O)N1Cc2cc(C(=O)N3CCCCC3)nc(-c3cccc(-c4ccccc4F)c3)c2[C@@H]1CCO` stands “inactive”; under `Nc1ccn(C2OC(CO)C(O)C2O)c(=O)n1` (configuration not stated), “inactive”. On to `C[C@H](CO)N1C[C@H](C)[C@H](CN(C)Cc2ccc(Oc3ccccc3)cc2)Oc2c(NC(=O)Nc3ccc(F)cc3)cccc2C1=O`, for which the cytotoxicity call was “inactive”. As for `C[C@@H]1CN([C@@H](C)CO)S(=O)(=O)c2ccc(C#CC(C)(C)O)cc2O[C@H]1CN(C)Cc1ccc(F)cc1`, the cytotoxicity call is “inactive”. As to `COC(=O)[C@@H](Cc1ccc(-n2cc(COc3ccccc3/C=C(C)/C=C/C(=O)NO)nn2)cc1)N1CC(/C=C/C2CC2)=C[C@H]1[C@H](O)Cc1ccccc1`, the cytotoxicity call is “inactive”. `O=C(C[C@@H]1CC[C@@H]2[C@H](COC[C@@H](O)CN2Cc2cc(F)ccc2F)O1)N[C@H]1CCN(Cc2ccccc2)C1`: the cytotoxicity call was “inactive”. Under `C[C@H](CO)N1C[C@H](C)[C@@H](CN(C)Cc2ccc(Cl)c(Cl)c2)OCCCC[C@H](C)Oc2ccc(NS(=O)(=O)c3cccs3)cc2C1=O` stands “inactive”. Under `O[C@H]1[C@H](O)[C@@H](O)[C@H]2O[C@@H]2[C@@H]1O` stands “inactive”. The entry for `CC(C)(C)NC(=O)C1CN(Cc2cccnc2)CCN1CC(O)CC(Cc1ccccc1)C(=O)NC1c2ccccc2CC1O` (configuration not stated) is “active”; for `C[C@@H]1CCCCO[C@H](CN(C)Cc2ccc(C(F)(F)F)cc2)[C@@H](C)CN([C@H](C)CO)C(=O)c2cc(NC(=O)Nc3ccc(F)cc3)ccc2O1` it is “inactive”; for `C[C@H]1CN([C@@H](C)CO)C(=O)c2cc(NC(=O)CCCN(C)C)ccc2O[C@@H]1CN(C)C(=O)Nc1ccc2c(c1)OCO2` it is “inactive”.

Regarding `C[C@@H]1CN([C@H](C)CO)C(=O)c2cc(NC(=O)Nc3cccc4ccccc34)ccc2O[C@@H]1CN(C)S(=O)(=O)c1ccc(Cl)cc1`, the cytotoxicity call is “inactive”. The entry for `C[C@H]1CN([C@@H](C)CO)C(=O)c2cccc(NC(=O)Nc3ccc(F)cc3)c2O[C@@H]1CN(C)Cc1ccc(C(F)(F)F)cc1` is “inactive”.

As to `COC(=O)[C@H](Cc1ccccc1)N1C[C@](C)(OC(C)C)O[C@@H](CCn2cc(COc3ccccc3/C=C(C)/C=C/C(=O)NO)nn2)[C@@H]1/C=C/C1CC1`, the cytotoxicity call is “inactive”. Take `C[C@@H]1CN([C@H](C)CO)C(=O)c2cc(NS(=O)(=O)c3ccc(Cl)cc3)ccc2O[C@@H]1CN(C)Cc1ccc(C(=O)Nc2ccccc2N)cc1`: the cytotoxicity call was “inactive”. The entry for `CN(C)c1ccc2nc3ccc(N(C)C)cc3[s+]c2c1.O.[Cl-]` is “active”; for `C[C@@H]1CN([C@H](C)CO)C(=O)Cc2cc(NC(=O)NC3CCCCC3)ccc2O[C@@H]1CN(C)Cc1ccc(Oc2ccccc2)cc1` it is “active”.
